Assay outcomes as filed in PubChem.
The list is not random: actives were taken first. Their share in the collection is about 5.8%.
Gal4-VP16 FLuc: inhibits Gal4-VP16 luciferase reporter, ROR gamma counter-screen; Drosophila S2 Gal4-VP16 UAS-luciferase, luminescence, 20 h; Potency, µM (top dose mostly 53.6 µM), for inactives: at the highest dose activity, negative = inhibition, usual class: inhibitors; 3.5% of 310,000 active; AID 2546;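 also: Gal4-VP16 expression switched on by copper sulfate through the metallothionein promoter; potency is read from the fitted curve at half-maximal effect; % is scaled to controls: 0 for no effect and ±100 for the full control effect; nearly all actives have a fitted effect of over 50% in size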
TRPV1 potentiator: potentiators of human vanilloid receptor 1 (TRPV1); Q8NER1; TRPV1-expressing cells, Fluo-8 calcium influx, capsaicin EC20 potentiation; potentiation, % at 8.33 µM; 0.02% of 320,000 active; in the data active = potentiation above about 80%; inconclusive = between about 30% and that limit; also: 0% is about no effect
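Fluo-8 calcium influx in TRPV1-expressing cells, kinetic read (ex 480/em 520 nm). Compound added and read 3 min for agonist activity, followed by capsaicin at EC20 final and 2 min further read for enhancement.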
uPA generation: inhibitors of cell surface uPA generation; Potency, µM (top dose mostly 38.3 µM), without a hit: at the highest dose activity change, negative = inhibition, actives largely listed as inhibitors; cell surface uPA generation assay, qHTS; AID 540303; 0.31% of 330,000 active; active = well fitted inhibition curve with a large enough effect; inconclusive = small, poorly fitted or top-dose-only effect; inactive = no such curve, though single readings can be large or run the other way; tested in mouse RAW 264.7 cells; also: potency is read from the fitted curve at half-maximal effect; % is scaled to controls: 0 for no effect and ±100 for the full control effect; nearly all actives have a fitted effect of over 55% in size
TRPV1 ag: human TRPV1 agonism; AID 540275; 0.19% of 320,000 active; Q8NER1; activation, % at 8.33 µM; TRPV1-expressing cells, Fluo-8 calcium influx, agonist mode; in the data active = activation above about 80%; inconclusive = between about 30% and that limit; also: 0% is about no effect
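Fluo-8 calcium influx in TRPV1-expressing cells, kinetic read (ex 480/em 520 nm). Compound added and read 3 min for agonist activity, followed by capsaicin at EC20 final and 2 min further read for enhancement.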
RORg inh: inhibitors of mouse ROR gamma transcriptional activity | P51450 | Potency, µM (series often up to 53.6 µM), without a hit: at the top dose activity change, negative = inhibition, usual class: inhibitors | 5.4% of 310,000 active | Drosophila S2 Gal4-RORgamma UAS-luciferase reporter, 20 h; also: potency is read from the fitted curve at half-maximal effect; % is scaled to controls: 0 for no effect and ±100 for the full control effect; nearly all actives have a fitted effect of over 60% in size
Target sequence (P51450 whole entry, looked up, the tested form may be a part): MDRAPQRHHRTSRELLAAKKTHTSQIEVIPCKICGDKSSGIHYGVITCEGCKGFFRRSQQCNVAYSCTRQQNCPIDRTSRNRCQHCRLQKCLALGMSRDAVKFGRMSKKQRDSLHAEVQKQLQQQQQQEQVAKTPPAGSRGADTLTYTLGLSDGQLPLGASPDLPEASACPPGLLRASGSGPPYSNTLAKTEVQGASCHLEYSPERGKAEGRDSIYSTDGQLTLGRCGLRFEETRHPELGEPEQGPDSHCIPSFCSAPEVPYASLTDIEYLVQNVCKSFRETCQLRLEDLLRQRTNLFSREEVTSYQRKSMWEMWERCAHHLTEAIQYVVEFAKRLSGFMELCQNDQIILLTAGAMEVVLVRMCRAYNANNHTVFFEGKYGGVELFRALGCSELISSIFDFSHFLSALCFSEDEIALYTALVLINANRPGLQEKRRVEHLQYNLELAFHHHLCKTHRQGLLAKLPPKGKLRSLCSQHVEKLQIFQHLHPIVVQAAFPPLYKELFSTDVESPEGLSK
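Schneider cells (Drosophila), stable Gal4 DBD–ROR gamma + UAS-luc; 1 hr cmpd preincubation; Cu2+ induction 700 uM final; 20 hr ambient; luminescence.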
An asterisk follows results filed as active; ? = inconclusive; nt = not tested or not shown; [ ] = remark or other dose. Unless noted, calls follow the shape of the dose curve; as a rule, active = well fitted curve in the direction sought with a large enough effect; inconclusive = small, poorly fitted or top-dose-only effect, or another doubt; inactive = no such curve, though single readings can be large; an effect the other way counts as inactive or inconclusive.

SMILES	Gal4-VP16 FLuc	TRPV1 potentiator	uPA generation	TRPV1 ag	RORg inh
C=CCNC(=S)NNc1nc2c(c(=O)[nH]1)C1(CCCC1)Cc1ccccc1-2	3.2µM*	10	-2%	2	2.8µM*
COc1cccc(N2C(=O)Nc3ccc(Br)cc3C2(O)C(=O)NCCN(C)C)c1 (configuration not stated)	0%	-1	5%	0	14%
O=C(NCCN1CCOCC1)NC1(C(F)(F)F)Oc2ccc(Cl)cc2O1 (configuration not stated)	?	24	-11%	7	0.32µM*
C[C@]12CCC(O)CC1=CCC1C2CC[C@]2(C)/C(=N\NC(N)=S)CCC12 (some centres not stated)	-12%	10	-4%	-1	13µM*
C(=N\NC(=Nc1ccccc1)c1ccccn1)/c1ccccn1	3.2µM*	0	-3%	-1	3.2µM*
COC(=O)c1ccccc1NC(=O)NC1CC1	-5%	0	12%	-2	4%
O=C(N/N=C/c1cccc(O)c1)c1cc(C2CC2)nc2ccccc12	-8%	-7	1%	?	-6%
N#Cc1ccccc1OCC(=O)Nc1ccc2c(c1)OCCCO2	?	?	1%	-2	0%
COc1c(F)cc2[nH]c3c(c2c1F)CCNC3=O	nt	nt	-10%	nt	nt
Oc1ccc(Cl)cc1C1=Nc2ccccc2N=C(c2ccco2)C1	?	6	-9%	2	?
S=C(Nc1ccc(Oc2ccccc2)cc1)N(CCCN1CCOCC1)Cc1ccccn1	-21%	18	-5%	10	14µM*
COc1cc(/C=C/C(=O)N2CCN(C(=O)/C=C/c3cc(OC)c(OC)c(OC)c3)CC2)cc(OC)c1OC	4%	-1	4%	-4	-11%
O=C(NC(=S)Nc1ccc(Cl)cn1)C(c1ccccc1)c1ccccc1	4µM*	-24	13%	-2	4µM*
CC(C)[C@@H](OCc1ccccc1)[C@H](C)/C=N\O[C@@H](C)c1cn([C@@H]2COC[C@@H]2O)nn1	-2%[10 µM]	nt	nt	nt	14%[10 µM]
CCCCCOc1ccc(/C=C/c2c([N+](=O)[O-])c(=O)n(C)c(=O)n2C)cc1	2%	-14	8%	5	7%
CCOc1ccccc1OCCCC(=O)N1CCN(S(=O)(=O)c2ccc(C)cc2C)CC1	nt	-1	11%	5	nt
CCOC(=O)c1csc(NC(=O)CC2CCCC2)n1	-20%	12	3%	2	11µM*
Cc1ccc(O)c(CNc2cnc3ccccc3c2)c1	17%	-2	-12%	3	7%[1.91 µM]
NC(N)=Nc1nc(C2COc3ccccc3O2)cs1 (configuration not stated)	-27%	0	-4%	2	?
Clc1nssc1=Nc1ccc(Br)cc1	?	-16	-1%	10	?
COc1ccc(NC(=S)NC23CC4CC(CC(C4)C2)C3)cc1OC	3.5µM*	8	-8%	9	1.3µM*
COc1cc2[nH]c(C(=O)Nc3ccc(F)cc3)cc2c(OC)c1OC	3%	-6	nt	86*	?
CCN(CC)C(=O)[C@H]1CC(CC(=O)NCc2ccc(OC)c(OC)c2)C(=O)N2CCc3c([nH]c4ccc(OC)cc34)[C@]12C (some centres not stated)	nt	nt	-19%	nt	nt
Cc1ccc(Nc2cc(C)c3c(O)cccc3n2)cc1C	10µM*	-8	-14%	2	?
O=C(c1ccc(Cl)cc1)C(CN1CCCC1)c1ccccc1 (configuration not stated)	5.6µM*	10	5µM*	0	11µM*
SMILES	Gal4-VP16 FLuc	TRPV1 potentiator	uPA generation	TRPV1 ag	RORg inh
Brc1ccc(-c2ccc(/C=N/Nc3nc4ccccc4[nH]3)o2)cc1	5µM*	-7	10µM*	?	4.5µM*
Cc1cc(C)c2c(=O)n(CC(=O)Nc3cccc(F)c3)sc2n1	?	-15	?	21	?
c1ccc2c3c([nH]c2c1)[C@@H]1[C@H]2CC[C@H]([C@H]4CCCN[C@H]42)N1CC3	-3%[17 µM]	nt	nt	nt	0%[16.9 µM]
O=C1CCC2S/C(=C/Nc3ccc(C(F)(F)F)cc3)C(=O)N12 (configuration not stated)	?	-1	-5%	?	1.3µM*
COc1cc(NS(=O)(=O)c2ccc(C(=O)O)cc2)c2nc(C)ccc2c1	nt	-8	nt	6	nt
COCCn1c(SCC(=O)N2CCC(C)CC2)nc2c([nH]c3ccccc32)c1=O	-28%	-23	0%	?	?
CCCCOC(=O)C1=C(C)NC(=O)NC1c1ccccc1 (configuration not stated)	-2%	22	23%	-3	35%
CN1CCc2ccc3c4c2[C@]1(C)Cc1cccc(c1-4)OCO3	-2%	nt	nt	nt	-21%
Cc1ccc2nc(NC(=S)NC(=O)c3cccs3)sc2c1	3.2µM*	5	-3%	4	1.1µM*
COc1ccc(-c2nc3ccccc3n2OCC(=O)O)cc1	13µM*	8	-5%	-2	?
CC1(C)C2CC=C(/C=N/NC(=S)NCCc3ccccc3)C1C2 (configuration not stated)	7.1µM*	7	2%	?	2µM*
Cc1c(Cl)cccc1NC(=O)CC(NCCN1CCOCC1)C(=O)O (configuration not stated)	nt	nt	-11%	nt	nt
CCOC(=O)Cc1csc(NC(=O)c2cc(C)on2)n1	nt	nt	-2%	nt	nt
Cc1ccc(-n2c(=O)c3c4c(sc3n3c(=S)[nH]nc23)CCC4)cc1	-3%	nt	-1%	nt	11µM*
Cc1ccc(NC(=S)N(CCN2CCOCC2)Cc2ccccc2F)cc1Cl	?	-2	5%	24	10µM*
Nc1nonc1-n1nnc(C(=O)N/N=C/c2ccoc2)c1CSc1ccccc1	?	-19	-1%	?	16µM*
O=C(/C=C/c1ccccc1)Nc1cccc(C(=O)NC2CC2)c1	nt	nt	13µM*	nt	nt
CC(c1ccccc1F)n1cc(C(=O)NCc2ccncc2)nn1 (configuration not stated)	5%	-16	0%	?	2.8µM*
O=C(Nc1ccc2c(c1)OCO2)Nc1ccc2c(c1)OCO2	0%	4	-12%	8	-14%
COc1ccc(/C(C)=N/Nc2nc3ccccc3nc2C)cc1OC	?	7	-18%	3	4.5µM*
C/C(=C\C(=S)Nc1ccccc1)Nc1ccccc1	?	3	-2%	3	10µM*
CC(C)(C)C(=O)[C@@H]1[C@@H]2C(=O)N(Cc3ccccc3)C(=O)[C@@H]2[C@H]2c3ccccc3C=CN12	?	3	nt	10	11µM*
O=C1Nc2ccc(Br)cc2/C1=C/c1ccc(C(=O)O)cc1	8%	9	nt	-4	0%
